The subject of this test is primary human hepatic stellate cells (donor 1). The test can be described thus: scaled lipid accumulation score (0 = DMSO-like, 1 = nortriptyline-like); higher = stronger HSC inactivation (lipid re-accumulation), active = hit call of the paper. The settings on record: 48 h.
Setting [1] is: library stock concentration: 1 mM.
The mark [2] stands for this setting: library stock concentration: 10 mM.
Setting [3] is: library stock concentration: 3.33 mM.
Setting [4] is: library stock concentration: 6.4 mM.
Setting [5] is: library stock concentration: 2 mM.
The mark [6] stands for this setting: library stock concentration: 400 uM.
Setting [7] is: library stock concentration: 80 uM.

Where “and” joins values, the source holds several entries; their conditions need not be identical. Identical values can stand only once. Counter-ions that a name gives are not always drawn. About 620 (11%) of roughly 5,800 compounds showed activity. Many of the other results were omitted from the sample, so actives are more common in it than they were. Values without a mark were called inactive.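 Rule for the calls: active = score above a cut-off or among the top three wells of a plate; in these data no inactive exceeds 0.85.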

With `CC/C=C\C/C=C\C/C=C\CCCCCCCC(=O)N[C@@H](Cc1ccc(O)cc1)C(=O)O` [N-(.alpha.-Linolenoyl) Tyrosine], under setting [1], the “scaled lipid accumulation score” value was no more than 0.

`CCCCC/C=C\C=C\CCCCCCCCC(=O)O` [10(E),12(Z)-Conjugated Linoleic Acid]: the “scaled lipid accumulation score” value under setting [1] is 0.069.

In the case of `CCC=CCC=CCC=CCC=CCCCCC(=O)OCC` [Stearidonic Acid ethyl ester], the “scaled lipid accumulation score” value under setting [1] is no more than 0.

Regarding `CC(=O)N[C@@H](CSC/C=C(\C)CC/C=C(\C)CC/C=C(\C)CCC=C(C)C)C(=O)O` [N-acetyl-S-geranylgeranyl-L-Cysteine], under setting [1], the “scaled lipid accumulation score” value was ≤ 0 and ≤ -0.021.

As for `Cc1cccc(CN2CCN(C(c3ccccc3)c3ccc(Cl)cc3)CC2)c1` (stereo not drawn) [Meclozine dihydrochloride], the “scaled lipid accumulation score” value is 0.368.

On to `Cc1cncc(CN2CCC(=C3c4ccc(Cl)cc4CCc4cccnc43)CC2)c1.O=C(O)C=CC(=O)O` [Rupatadine Fumarate], for which the “scaled lipid accumulation score” value under setting [2] was 0.862 (active).

Turning to `Cc1cccc(CN2CCN(C(c3ccccc3)c3ccc(Cl)cc3)CC2)c1` (stereo not drawn) [Meclizine hydrochloride], the “scaled lipid accumulation score” value under setting [2] is 0.376 and 0.485.

Take `CCOC(=O)N1CCC(=C2c3ccc(Cl)cc3CCc3cccnc32)CC1` [Loratadine]: the “scaled lipid accumulation score” value under setting [3] is no more than 0; the “scaled lipid accumulation score” value (library stock concentration: 5.2 mM) is no more than 0; the “scaled lipid accumulation score” value under setting [2] is ≤ 0 and 0.008.

Regarding `Clc1ccc2c(c1)CCc1cccnc1C2=C1CCNCC1`, the “scaled lipid accumulation score” value under setting [2] is 1.52 (active).

Consider `Cc1cncc(CN2CCC(=C3c4ccc(Cl)cc4CCc4cccnc43)CC2)c1` [Rupatadine Fumarate], for which the “scaled lipid accumulation score” value under setting [3] was 0.371.

For the compound `CCOC(=O)N1CCC(=C2c3ccc(Cl)cc3CCc3cccnc32)CC1`, under setting [2], the “scaled lipid accumulation score” value is no more than 0.

`C(=C(\CCNC1)/C1)(/c2c(cccn2)CC3)\c(ccc(Cl)c4)c34` [Desloratadine]: the “scaled lipid accumulation score” value under setting [4] was 1.03 (active).

In the case of `CCOC(=O)N1CCC(=C2c3ccc(Cl)cc3CCc3cccnc32)CC1` [Loratidine], under setting [2], the “scaled lipid accumulation score” value was 0.128.

Regarding `Clc1ccc2c(c1)CCc1cccnc1C2=C1CCNCC1` [Desloratidine], the “scaled lipid accumulation score” value under setting [4] was 0.46.

For the compound `Clc1ccc2c(c1)CCc1cccnc1C2=C1CCNCC1` [Desloratadine], the “scaled lipid accumulation score” value reads like this: under setting [3], 0.268; under setting [2], 0.837.

For the compound `CCCCC/C=C/C/C=C/C/C=C/C/C=C/CCCC(=O)Oc1ccc2ccc(=O)oc2c1` [7-hydroxycoumarinyl Arachidonate], under setting [1], the “scaled lipid accumulation score” value was no more than 0.

Regarding `CC(C)(C)c1nc2c3cc[nH]c(=O)c3c3cc(F)ccc3c2[nH]1` [Merck -5 (2 mM)], the “scaled lipid accumulation score” value under setting [5] was no more than -0.005.

`CC(C)(C)c1nc2c3cc[nH]c(=O)c3c3cc(F)ccc3c2[nH]1` [JAK Inhibitor I]: under setting [3], the “scaled lipid accumulation score” value was no more than 0.

On to `CC(C)(C)c1nc2c3cc[nH]c(=O)c3c3cc(F)ccc3c2[nH]1` [Merck -5 (10 mM)], for which the “scaled lipid accumulation score” value under setting [2] is 0.114.

In the case of `CC(C)(C)c1nc2c3cc[nH]c(=O)c3c3cc(F)ccc3c2[nH]1` [Merck -5 (0.4 mM)], the “scaled lipid accumulation score” value under setting [6] was no more than -0.005.

For the compound `COc1ccc2c(c1)c(CC(=O)NCCc1ccccc1)c(C)n2C(=O)c1ccc(Cl)cc1` [N-(2-phenylethyl)-Indomethacin amide], the “scaled lipid accumulation score” value under setting [1] was 0.049.

In the case of `O=c1ncn2nc(Sc3ccc(F)cc3F)ccc2c1-c1c(Cl)cccc1Cl`, the “scaled lipid accumulation score” value was 0.019 under setting [7]; 0.039 under setting [6]; 0.129 under setting [5]; 0.019 under setting [3]; ≤ 0 and 0.119 under setting [2].

With `C[C@@H](O)[C@H]1C(=O)N2C(C(=O)OCOC(=O)C(C)(C)C)=C(SC3CN(C4=NCCS4)C3)[C@H](C)[C@H]12` [Tebipenem Pivoxil], the “scaled lipid accumulation score” value reads like this: under setting [3], no more than 0; under setting [2], no more than 0.

For the compound `O=P(O)(O)O[C@H]1[C@@H](O)[C@H](O)[C@@H](OP(=O)(O)O)[C@H](OP(=O)(O)O)[C@H]1O` [D-myo-Inositol-2,4,5-triphosphate (sodium salt)], the “scaled lipid accumulation score” value under setting [1] was no more than 0.

In the case of `O=C1C(Cl)=C(N2C(=O)CCC2=O)C(=O)c2ccccc21` [MEK Inhibitor II], under setting [3], the “scaled lipid accumulation score” value was 0.073.

Regarding `CCCCCCCCCCCCCC(=O)OCC` [Myristic Acid ethyl ester], the “scaled lipid accumulation score” value under setting [1] was 0.028.

As for `COc1cc2/c(=N/c3ccc(Br)cc3F)nc[nH]c2cc1OCC1CCN(C)CC1` [Vandetanib], the “scaled lipid accumulation score” value is, setting by setting: under setting [7], 0.09; under setting [6], 0.381.

Consider `COc1cc2c(Nc3ccc(Br)cc3F)ncnc2cc1OCC1CCN(C)CC1` [Vandetanib  (ZD6474, Zactima) (0.4 mM)], for which the “scaled lipid accumulation score” value under setting [6] was 1.1 (active).

For `COc1cc2/c(=N/c3ccc(Br)cc3F)nc[nH]c2cc1OCC1CCN(C)CC1` [Vandetanib (ZD6474)], the “scaled lipid accumulation score” value under setting [2] is 0.754.

Turning to `COc1cc2c(Nc3ccc(Br)cc3F)ncnc2cc1OCC1CCN(C)CC1` [Vandetanib  (ZD6474, Zactima) (2 mM)], the “scaled lipid accumulation score” value under setting [5] was 0.855 (active).

On to `COc1cc2ncnc(Nc3ccc(Cl)cc3F)c2cc1OC`, for which the “scaled lipid accumulation score” value runs as follows: under setting [3], no more than 0; under setting [2], ≤ 0 and ≤ -0.001.

Turning to `COc1cc2ncnc(Nc3ccc(O)c(Br)c3)c2cc1OC` [JAK3 Inhibitor II], the “scaled lipid accumulation score” value under setting [3] is no more than 0.

Consider `COc1cc2ncnc(Nc3ccc(O)c(Br)c3)c2cc1OC`, for which the “scaled lipid accumulation score” value reads like this: under setting [3], no more than 0; under setting [2], no more than 0.

On to `COc1cc2/c(=N/c3ccc(Br)cc3F)nc[nH]c2cc1OCC1CCN(C)CC1` [Vandetanib  (ZD6474, Zactima) (10 mM)], for which the “scaled lipid accumulation score” value under setting [2] was 0.445.

Turning to `COc1cc2c(Nc3ccc(Br)cc3F)ncnc2cc1OCC1CCN(C)CC1` [Vandetanib (ZD6474)], the “scaled lipid accumulation score” value under setting [3] is 1.18 (active).

With `COc1cc2c(Nc3ccc(Br)cc3F)ncnc2cc1OCC1CCN(C)CC1` [Vandetanib], the “scaled lipid accumulation score” value under setting [5] was 1.27 (active) and the “scaled lipid accumulation score” value under setting [2] is 1.66 (active).

As to `C=CC(=O)N1CCC(Oc2cc3c(Nc4ccc(Cl)c(Cl)c4F)ncnc3cc2OC)CC1` [Poziotinib], the “scaled lipid accumulation score” value is 0.111 under setting [7], 0.281 under setting [6], 0.059 under setting [5] and 0.72 under setting [2].

On to `COc1c2ccoc2nc2c(OC)c(OCC(O)C(C)(C)O)ccc12` (stereo not drawn) [Evoxine], for which the “scaled lipid accumulation score” value is no more than 0.

The values above are taken from the supplement of paper PMC9135407.
